Source: PubChem
Most compounds without a hit are left out; they make up all but 6.8% or so of the library.
NADH enzymes – inhibitors of PK/LDH coupling enzymes, profiling panel, artefact control, biochemical, MLSMR library | coupled PK/LDH NADH assays, four targets | IC50, µM (top dose mostly 10 µM), without a hit: at the highest dose inhibition | actives 0.02% (n = 65,000) | AID 774, 2007;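 active = single-dose screening hits from any of four coupled enzyme assays that gave an IC50 when retested across doses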;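 also: the DPM-DC format reads NADH fluorescence rather than 340 nm absorbance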
PMK inhibit – S. pneumoniae PMK inhibitors, primary screen, biochemical, mevalonate pathway, pilot trial included. phosphomevalonate kinase (Streptococcus pneumoniae D39). purified PMK, PK/LDH-coupled NADH absorbance 340 nm. actives 0.49% (n = 65,000). inhibition, % at 10 µM;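 active = top-ranked compounds by inhibition in the single 10 µM screen, taking a fixed number of the strongest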;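 also: 0% = full reaction with DMSO carrier and 100% = background rate without enzyme reaction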
DPM-DC inhibit – S. pneumoniae DPM-DC inhibitors, primary screen, biochemical, PK/LDH-coupled NADH fluorescence | purified DPM-DC | calls only at 10 µM | actives 0.49% (n = 65,000) | AID 556, 2006;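 active = the 320 compounds with the highest percent inhibition in the single-dose primary screen, excluding strongly autofluorescent ones, cut at about 32% in these data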;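 also: kinetic rate of NADH fluorescence loss reporting ADP formed by the decarboxylase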
Abs 340nm – compound light absorbance at 340 nm, profiling panel, artefact control, biochemical, MLSMR library, data from PS, PMK, MK assays. compound absorbance at 340 nm, fold over control. fold change at 10 µM. 65,000 tested, under 10 active. AID 708, 2007;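 active = at 10 µM dose, initial 340 nm absorbance at least 2 fold that of control wells; inactive = change under 2 fold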;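 also: initial absorbance extrapolated from kinetic A340 decline of NADH oxidation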
Autofluor 339 – intrinsic fluorescence of library compounds, ex339/em460 – biochemical, MLSMR library, data from DPM-DC assay, artefact control, profiling panel; compound autofluorescence, ex339/em460 nm, NADH buffer; stronger effect = higher value; 1 = no-compound wells, NADH background; actives 5.5% (n = 65,000); fluorescence fold increase at 10 µM; AID 709, 2007;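 active = at 10 µM, mean starting fluorescence two-fold or more over control wells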;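 also: signal is the first read of a kinetic run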
MK inhibit – S. pneumoniae MK inhibitors, primary screen, biochemical, PK/LDH-coupled NADH absorbance | inhibition, % at 10 µM | actives 0.48% (n = 65,000) | purified MK, PK/LDH-coupled NADH absorbance 340 nm | AID 555, 2006;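 active = ranked among the strongest by inhibition in the single 10 µM screen, a fixed top-ranked set picked for dose follow-up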
Active calls of the source: *; i = inactive; x = no result given; + = active, no number; [ ] = dose if it differs, or a comment.

SMILES	NADH enzymes	PMK inhibit	DPM-DC inhibit	Abs 340nm	Autofluor 339	MK inhibit
COc1cc2ccccc2cc1C(=O)OCC(=O)N1CCOCC1	7%	13	x	1	5.1*	0
Cc1ccccc1OCCCCc1c(C)n[nH]c1C	15%	31*	i	1	1.1	7
N#Cc1c(C(F)(F)F)cc(-c2ccco2)nc1SCc1ccncc1	18%	7	+	1.1	2.6*	8
O=C(O)CCc1nn2cc(-c3ccccc3)nc2[nH]c1=O	4%	4	x	1.1	2.4*	3
COc1ccc(OC)c(C2/C(=C(\O)c3c(C)nc4ccccn34)C(=O)C(=O)N2CCCN(C)C)c1 (configuration not stated)	3%	6	i	1	1.1	3
N#Cc1nc(Cc2ccccc2)oc1N1CCC(C(N)=O)CC1	8%	12	i	1	1.1	11
CN1C(=O)c2cccc3c(S(=O)(=O)Nc4ccccn4)ccc1c23	6%	7	i	1.1	1.3	4
O=C(NC1CC1)c1ccc(CS(=O)(=O)c2c(Cl)cccc2Cl)o1	1%	0	i	1	1.1	3
Cc1ccc(NC(=O)c2cc(NC(=O)c3ccco3)ccc2N2CCCCC2)cc1	2%	1	x	1.1	2.1*	3
CCOc1ccc(OCC)c(N=c2oc3c(C)ncc(CO)c3cc2C(N)=O)c1	2%	4	i	1	0.97	1
Cc1ccc(CSc2nc3c(c(=O)[nH]2)C(c2ccncc2)C2=C(CCCC2=O)N3)cc1 (configuration not stated)	5%	9	x	1	2.4*	4
CCCOC(=O)Cc1n[nH]c(=O)[nH]c1=O	20%	10	+	0.96	0.55	5
COc1cccc(-c2nn(C)c3sc(C(=O)NCc4ccco4)cc23)c1	6%	7	i	1	3*	10
O=C(CSc1nccn1-c1ccc(Cl)cc1)NCc1ccc2c(c1)OCO2	4%	0	i	1	1	7
O=C1CC(c2ccccc2)n2nc(N3C(=O)c4ccccc4C3=O)nc2N1 (configuration not stated)	1%	0	i	0.99	1.1	2
CCOC(=O)c1cc2c(=O)n3cccc(C)c3nc2n(CCc2ccccc2)c1=N	3%	5	+[fluoresces]	0.98	2.3*	4
Cc1cc(=O)[nH]c2ccccc12	15%	9	+	1	1.1	0
Cc1ccc2c(c1)c1c(n2CC(O)Cn2c(C)nc3ccccc32)/C(=N\O)CCC1 (configuration not stated)	4%	7	i	0.99	1.1	5
CCOC(=O)C1CCCN(Cc2ccc(O)c(OC)c2)C1 (configuration not stated)	10%	0	i	1.1	1.1	30
CC(Nc1nc(N2CCN(S(C)(=O)=O)CC2)nc2ccccc12)c1ccccc1 (configuration not stated)	8%	2	x	1.1	2.1*	13
COC(=O)c1oc2ccc(Br)cc2c1NC(=O)CN1CCN(C)CC1	3%	12	i	1	1.1	7
Nc1ccc[n+](Cc2ccccn2)c1	8%	20	i	1.1	2.1*	4
CC(C)n1cc(/C=C(\C#N)S(=O)(=O)c2ccccc2)c2ccccc21	6%	3	i	1	1.1	8
Cc1ccc(-c2cc(-c3ccccc3Cl)c(C#N)c(N)n2)o1	8%	0	x	1.1	2.3*	15
COc1ccc(C2(O)CC3CCC(C2)N3c2nc(C)cc(C)c2C#N)cc1 (configuration not stated)	3%	6	i	0.99	2.8*	2
Cc1cc(N2CCN(C(=O)c3ccco3)CC2)n2nc(C)c(-c3ccc(Cl)cc3)c2n1	17%	19	x	1.1	3.7*	15
CCOc1cc(S(=O)(=O)N2CCN(Cc3ccccc3)CC2)ccc1Br	4%	1	i	1	1.2	10
CCOc1ccccc1CN1CCN(S(=O)(=O)CC)CC1	23%	10	i	1	1	58*
